From PubChem BioAssay AID2685 (National Center for Advancing Translational Sciences (NCATS), 2010)
Hit rate of the full screen: of about 320,000 compounds, about 2,100 (0.66%) were called active. Another 53% or so got no clear call; they are omitted. The call rests on the fitted dose curve; in most records, active means well fitted inhibition curve with a large enough effect in the signal ratio, with a control signal flat (not every such curve was filed as active); inconclusive means small, poorly fitted or top-dose-only effect, or effect the other way, or a change in a side signal; inactive means flat fitted curve, though single readings scatter; the % refers to the signal ratio. The sample as a whole holds a higher share of actives than the screen did.
Potency means the concentration at half of the fitted maximal effect.

Assay: qHTS Assay for Lipid Storage Modulators in Drosophila S3 Cells;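 on cell number change: cells counted by Cell Tracker Red CMTPX staining in the red channel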; on lipid storage change, negative = inhibition: on the % scale 0 is the no-effect control and ±100 the full control effect
Conditions: BODIPY lipid droplet fluorescence, 18-24 h, cells fed with added oleic acid; cell number change: measured here: cell count max response; series mostly up to 46.1 µM; lipid storage change, negative = inhibition: at the top concentration
Method in brief: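 Laser-scanning cytometry quantifies lipid droplet accumulation (500–530 nm total intensity; droplet/cell object ratio) in oleic acid-fed (400 uM added) Drosophila S3 cells treated with a concentration series. 20 uM Triacsin C defined 100% inhibition.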
In the case of `CCN1C(=O)[C@H]2[C@@H](c3ccc(-c4ccccc4)cc3)N3CCCC[C@@]3(C(=O)OC)[C@H]2C1=O`, the “lipid storage change, negative = inhibition” value is reported as 13.3% (inactive). In the case of `COc1ccc(C(=O)CSc2nnnn2Cc2ccccc2)cc1`, the “outcome” value is reported as “inactive” and the cell number change is reported as 14.6%. For `Cc1c(C(=O)NC(C)C)c(-c2ccccc2)nn1-c1ccccc1`, the “outcome” value was “inactive” and the cell number change was -7.38%. With `CCOC(=O)N1CCN(C(=O)COc2ccc(S(=O)(=O)NC(C)C)cc2)CC1` the “lipid storage change, negative = inhibition” value was 5.97% (inactive) and the cell number change was -5.69%. For `Cc1ccc(NC(=O)C(C)OC(=O)COc2cccc(C(F)(F)F)c2)cc1` (stereo not given), the “lipid storage change, negative = inhibition” value was 4.89% (inactive) and the cell number change was 3.29%. In the case of `Cc1cc(=S)cc(C)n1CCCO`, the “lipid storage change, negative = inhibition” value is reported as 0.297% (inactive) and the cell number change is reported as -15.3%. With `Cc1ccc(NC(=O)c2cc(S(=O)(=O)NCCC3=CCCCC3)ccc2F)cc1` the “lipid storage change, negative = inhibition” value was -15.8% (inactive) and the cell number change was -3.48%. With `Fc1ccc(NC(=S)N2CCc3ccccc32)cc1` the Potency was 16.4 µM (active) and the cell number change was -10.9%. With `Cn1c(C(=O)NCC2CCCO2)cc2c(=O)[nH]c3ccccc3c21` (stereo not given) the “outcome” value was “inactive” and the cell number change was 4.34%. For `COc1ccc(C2(c3ccc(OC)cc3)NC(=O)N(CC(=O)N3CCOCC3)C2=O)cc1`, the Potency was 0.231 µM (active) and the cell number change was 8.58%. In the case of `COc1cccc(CNC(=O)CCl)c1`, the “lipid storage change, negative = inhibition” value is reported as -9.82% (inactive) and the cell number change is reported as 5.99%. For `COc1ccc(-n2nc([N+](=O)[O-])c(=NCCc3ccc(C)cc3)n2O)cc1`, the “lipid storage change, negative = inhibition” value was -6.21% (inactive) and the cell number change was -0.674%. In the case of `CC(C)CC(=O)N1CCN(Cc2ccc(Cl)cc2)CC1`, the “lipid storage change, negative = inhibition” value is reported as 10.9% (inactive) and the cell number change is reported as 1.4%. With `Cc1ccc(NC(=O)CSc2nnc(-c3ccc(S(=O)(=O)N4CCOCC4)cc3)n2C)cc1` the “outcome” value was “inactive”. With `Cn1cccc1C(=O)NC(=O)COC(=O)CC12CC3CC(CC(Br)(C3)C1)C2` the Potency was 7.31 µM (active) and the cell number change was 2.25%. In the case of `COc1ccccc1N(C)S(=O)(=O)c1ccc(C(=O)O)cc1`, the “lipid storage change, negative = inhibition” value is reported as -19.5% (inactive) and the cell number change is reported as -4.33%. For `CC(C)(C)c1ccc(C(=O)NC2CCN(Cc3ccccc3)CC2)cc1`, the “outcome” value was “inactive” and the cell number change was 5.06%. With `COc1ccc(/C=C/C(=O)N2CCN(c3ccccc3)CC2)cc1S(=O)(=O)N1CCOCC1` the “lipid storage change, negative = inhibition” value was 21.1% (inactive). For `O=C(NCCOc1nc(N2CCCCC2)nc(N2CCOCC2)n1)Nc1ccccc1`, the Potency was 0.731 µM (active) and the cell number change was -5.19%. In the case of `CC1(C)Cc2c(cnn2-c2ccccc2)C(NC(=O)C2(C(N)=O)CC2)C1` (stereo not given), the “lipid storage change, negative = inhibition” value is reported as -9.11% (inactive) and the cell number change is reported as 8.69%. For `COc1ccccc1C(=O)Nc1ccc(Br)cc1C`, the “lipid storage change, negative = inhibition” value was 7.89% (inactive) and the cell number change was 6.15%. With `Fc1cccc(Nc2ncnc3[nH]ncc23)c1` the “outcome” value was “inactive”. In the case of `CC(C)(C)NC(=O)/C=C/c1cccc(C(F)(F)F)c1`, the “lipid storage change, negative = inhibition” value is reported as 23.9% (inactive) and the cell number change is reported as -3.06%. For `CC12CC3(C)CC(C)(C1)CC(C(=O)NC(=S)N1CCCC1)(C2)C3`, the “outcome” value was “inactive” and the cell number change was -0.792%. In the case of `Cn1c(Cn2c(=O)sc3ccccc32)nnc1SCC(N)=O`, the “lipid storage change, negative = inhibition” value is reported as 2.33% (inactive) and the cell number change is reported as 4.82%. With `CCC(=O)Nc1ccc(S(=O)(=O)Nc2ccc(Cl)nn2)cc1` the “lipid storage change, negative = inhibition” value was 1.32% (inactive) and the cell number change was -1.17%. With `CCCOc1ccc(C(=O)O)cc1` the “lipid storage change, negative = inhibition” value was -24.9% (inactive) and the cell number change was 0.594%. With `CN1CCN(C(c2ccc(Br)cc2)c2cc(Cl)c3cccnc3c2O)CC1` (stereo not given) the Potency was 20.6 µM (active) and the cell number change was 5.13%. With `CCOC(=O)N1CCN(C(=O)CSCC(=O)Nc2nc(-c3ccccc3)cs2)CC1` the “lipid storage change, negative = inhibition” value was -4.18% (inactive) and the cell number change was -8.7%. For `CCO[C@H]1OC(C(=O)N2CCN(C)CC2)=C[C@@H](c2ccc(Br)cc2)[C@@H]1CCCO`, the “lipid storage change, negative = inhibition” value was 0.537% (inactive) and the cell number change was 4.76%. With `CCOc1cc(/C=C(\C#N)c2nc3ccccc3[nH]2)ccc1OC(C)C(=O)O` (stereo not given) the “lipid storage change, negative = inhibition” value was 3.1% (inactive) and the cell number change was 5.37%. In the case of `Cc1nn(C(C)C(=O)NC2C(=O)N3C(C(=O)O)=C(CSc4nnnn4C)CSC23)cc1Cl` (stereo not given), the “lipid storage change, negative = inhibition” value is reported as 6.33% (inactive) and the cell number change is reported as -1.98%. With `CN(C)CCCNC(=O)C(=O)NCC1OCCN1S(=O)(=O)c1cccs1` (stereo not given) the “outcome” value was “inactive” and the cell number change was 1.62%. For `Cc1cc(C)n2c(SCC(C)C)nnc2n1`, the “lipid storage change, negative = inhibition” value was -18.2% (inactive) and the cell number change was -0.577%. In the case of `CCOC(=O)Nc1cc2c(C)cc(=O)oc2cc1C`, the “lipid storage change, negative = inhibition” value is reported as 38.2% (inactive) and the cell number change is reported as 12.9%. For `Cc1ccc(C(C)C)c(OCC(=O)NNC(=O)CC2OC(=O)c3ccccc32)c1` (stereo not given), the outcome was “inactive [at 0.0737 µM]”. For `O=C(CCCN1C(=O)/C(=C/c2ccccc2)SC1=S)N1CCOCC1`, the “outcome” value was “inactive” and the cell number change was 15.4%. In the case of `Cc1ccccc1NC(=O)c1ccc2ccccc2c1`, the “lipid storage change, negative = inhibition” value is reported as 5.74% (inactive) and the cell number change is reported as 14.2%. For `COC(=O)[C@@H](Cc1ccccc1)NC(=O)[C@H]1CCC(=O)N1C(=O)OCc1ccccc1`, the Potency was 7.31 µM (active) and the cell number change was -26.7%. For `COc1ccccc1/C=C/C(=O)OCC(=O)NCc1ccco1`, the “lipid storage change, negative = inhibition” value was 0.24% (inactive) and the cell number change was 4.89%. For `CCOC(=O)Cn1c(=N)n(CCOc2ccc(Br)cc2)c2ccccc21`, the “lipid storage change, negative = inhibition” value was -6.39% (inactive) and the cell number change was -7.97%. In the case of `COc1ccc(S(=O)(=O)NCC2CCCN(C(=O)CC3CCCC3)C2)cc1` (stereo not given), the “lipid storage change, negative = inhibition” value is reported as -12% (inactive) and the cell number change is reported as -9.37%. With `COC(=O)c1ccc(N2C(=O)c3cc(N4CCOCC4)c([N+](=O)[O-])cc3C2=O)cc1` the “lipid storage change, negative = inhibition” value was 1.86% (inactive) and the cell number change was 0.29%. With `CC(C)(C)NC(=O)CCc1nnc(Cc2c[nH]c3ccccc23)o1` the “lipid storage change, negative = inhibition” value was 21.4% (inactive) and the cell number change was -0.239%. In the case of `CC1CCN(CCNC(=S)Nc2ccc(Cl)cc2)CC1`, the “outcome” value is reported as “inactive” and the cell number change is reported as 5.06%.
